Screening data deposited in PubChem by The Scripps Research Institute Molecular Screening Center.
hcDAF12 agonist: activators of H. contortus DAF-12 nuclear receptor | hit rate 1.4% among 370,000 | HEK293 hcDAF-12 lit1-tk-luc reporter, luminescence; 0% DMSO, 100% Δ7-dafachronic acid | activation, % at 6.8 µM;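 active means activation above the mean of all tested compounds plus 3 SD, cut at about 5.5% in these data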;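 further: 100% = response to 3 µM Δ7-dafachronic acid high control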
hgDAF-12 ag: agonists of H. glycines DAF-12 nuclear receptor. HEK293 GAL4-hgDAF12 UAS-luciferase reporter, agonist luminescence; normalized to butyrate control. activation, % at 6.8 µM. hit rate 1.8% among 370,000. AID 687014;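 active means activation above a cutoff set at the mean of all screened compounds plus 3 SD, cut at about 10% in these data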;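 further: 0% = DMSO wells and 100% = sodium butyrate wells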
ssDAF-12 act: S. stercoralis DAF-12 activation, primary screen; HEK293 ssDAF-12/GRIP1 lit1-tk-luc reporter, luminescence; % of 3 µM dafachronic acid response; hit rate 1% among 370,000; activation, % at 6.8 µM;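 active means activation above the mean over all tested compounds plus 3 SD, cut at about 0.9% in these data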;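 further: 0% = DMSO-only wells and 100% = 3 µM delta7-dafachronic acid wells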
DAX1 inh-1: inhibitors of DAX1 repression of SF-1 activated StAR promoter. hit rate 1.1% among 370,000. HEK293T StAR-luciferase reporter, SF-1/DAX-1 repression relief. inhibition, % at 6.8 µM;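 active means inhibition above the mean over all tested compounds plus 3 SD, cut at about 3.6% in these data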;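 further: 0% = DAX-1 cells with DMSO and 100% = cells lacking DAX-1 with DMSO; higher inhibition means more luminescence from relief of DAX-1 repression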
DAX1 inh-2: inhibits human nuclear receptor DAX1; P51843; HEK293 Gal4-DAX1 luciferase reporter, luminescence; inhibition, % at 6.75 µM; hit rate 0.99% among 340,000;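 active means inhibition above the mean over all tested compounds plus 3 SD, cut at about 4.2% in these data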;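 further: 0% = DAX1-transfected cells with DMSO and 100% = empty-vector control cells with DMSO; inhibition shows as a rise in luminescence from relieved DAX1 repression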
AHR activator: activators of human aryl hydrocarbon receptor; P35869; AHR-responsive luciferase reporter cells, luminescence; activation, % at 5 µM; hit rate 2.5% among 320,000; in the data active means activation above about 47%;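 further: 0% = vehicle wells and 100% = reference agonist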
Target sequence (P35869 whole entry, looked up): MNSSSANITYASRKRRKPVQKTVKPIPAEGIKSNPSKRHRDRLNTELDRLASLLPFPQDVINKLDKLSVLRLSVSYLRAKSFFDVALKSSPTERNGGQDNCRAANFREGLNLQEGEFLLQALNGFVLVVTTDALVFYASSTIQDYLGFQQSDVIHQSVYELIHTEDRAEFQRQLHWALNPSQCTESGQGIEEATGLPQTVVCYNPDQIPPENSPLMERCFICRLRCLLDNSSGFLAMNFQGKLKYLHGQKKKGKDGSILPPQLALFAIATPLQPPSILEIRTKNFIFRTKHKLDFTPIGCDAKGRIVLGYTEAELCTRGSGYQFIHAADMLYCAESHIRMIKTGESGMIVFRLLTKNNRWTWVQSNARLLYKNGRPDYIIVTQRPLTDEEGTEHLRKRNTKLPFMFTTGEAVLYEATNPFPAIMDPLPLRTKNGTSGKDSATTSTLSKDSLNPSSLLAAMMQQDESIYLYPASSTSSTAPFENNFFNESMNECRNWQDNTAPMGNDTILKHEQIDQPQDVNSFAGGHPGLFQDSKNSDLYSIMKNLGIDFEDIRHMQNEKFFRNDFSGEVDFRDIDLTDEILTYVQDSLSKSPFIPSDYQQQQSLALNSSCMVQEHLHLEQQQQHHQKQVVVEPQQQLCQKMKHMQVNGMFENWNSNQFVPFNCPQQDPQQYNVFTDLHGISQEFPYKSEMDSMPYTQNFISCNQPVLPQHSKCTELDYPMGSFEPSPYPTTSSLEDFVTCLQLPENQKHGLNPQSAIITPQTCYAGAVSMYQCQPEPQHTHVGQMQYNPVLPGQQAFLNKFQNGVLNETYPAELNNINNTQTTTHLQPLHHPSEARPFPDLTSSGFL
* = called active by the depositor; / = no result given. Rows were chosen to be rich in hits. Some 5.7% of all compounds tested hit in one or more screens of this group.

SMILES | hcDAF12 agonist | hgDAF-12 ag | ssDAF-12 act | DAX1 inh-1 | DAX1 inh-2 | AHR activator
CSc1sc(C(=O)NNC(C)=O)c2c1C1(CCC2)SCCS1 | -1.9 | -3.1 | -1.0 | -0.2 | -1.7 | 5.9
CSc1ccccc1NC(=O)CN(C)C(=O)C1CCN(C(=O)Nc2ccccc2)CC1 | -0.1 | 0.0 | -1.2 | -0.7 | 0.8 | 2.5
COc1cccc(NC(=O)/C=C/c2ccco2)c1 | 1.7 | 10.5* | 0.5 | 4.0* | 0.4 | 10.5
Cc1ccc(-n2nc(C)c3c2OC(N)=C(C#N)C3c2ccoc2)cc1 (centres undefined) | 2.9 | 2.1 | -0.1 | -0.1 | 2.6 | 51.0*
OCCCNCc1ccc(N(c2ccccc2)c2ccccc2)cc1 | -0.4 | -1.9 | -1.2 | -0.3 | 5.9* | -4.2
Cc1ccccc1S(=O)(=O)Oc1ccc2ccc(O)cc2c1 | 1.6 | 9.1 | -0.7 | -0.4 | 1.7 | 0.4
C#CCOCCOCCOCCNc1nc(N2CCOCC2)nc(N2CCN(C(=O)Cn3cc(CCCCN)nn3)CC2)n1 | -0.6 | 1.1 | -1.4 | 0.1 | 1.9 | /
CC1(C(=O)NS(=O)(=O)C2CC2)CCCN(C(=O)c2ccc3c(c2)OCO3)C1 (centres undefined) | -0.6 | -0.2 | -1.2 | -0.5 | / | /
COc1ccc(OC)c(NC(=O)c2cnn(-c3ccccc3)c2C)c1 | 1.9 | 1.5 | -1.0 | 0.4 | 1.2 | 76.3*
CS(=O)(=O)Nc1ccc(C2=NN(S(C)(=O)=O)C(c3ccc4c(c3)OCO4)C2)cc1 (centres undefined) | 1.5 | 10.7* | -0.7 | 2.7 | 2.1 | 13.7
Cc1ccc(/C=C/C(=O)Nc2ccc(S(=O)(=O)Nc3onc(C)c3C)cc2)cc1 | 2.2 | -1.9 | -0.3 | 0.2 | 0.4 | -1.0
O=C(O)C(Cc1ccc(O)cc1)N1C(=O)C2CCCCC2C1=O (centres undefined) | -1.6 | -2.8 | -0.7 | -0.2 | 1.9 | 1.3
O=C(CSc1nc2ccccc2s1)CSc1nc2ccccc2s1 | 2.3 | 1.5 | -0.1 | 0.9 | -0.2 | 9.9
COc1ccc(Nc2nc3ccccc3n2C)cc1 | 5.3 | 12.0* | -0.2 | 0.9 | 6.4* | 9.9
O=C1c2cccc3c([N+](=O)[O-])ccc(c23)C(=O)N1CCc1ccccn1 | 2.9 | 0.4 | 0.5 | -0.2 | -2.4 | 11.7
CC1CCCCN1CCNC(=O)CC1Oc2ccccc2NC1=O (centres undefined) | 2.1 | 2.5 | 3.2* | 1.4 | 4.6* | 6.1
COc1ccccc1NC(=O)CSc1c2c(nc3ccccc13)CCC2 | -0.6 | 0.5 | -1.2 | 0.1 | 1.0 | 47.0*
CCCCOc1ccc(/C=C/C(=O)OCC(=O)NC(=O)NCC(C)C)cc1OCC | -0.7 | -0.4 | -1.5 | -0.3 | -0.1 | 0.9
Cc1nc(CN(C)C(=O)c2cc(COc3c(F)cccc3F)on2)cs1 | -0.5 | -5.0 | -1.1 | -0.1 | 1.7 | -0.1
FC(F)(F)c1ccccc1Cc1c(C2CCCCC2)nc2c3ccccc3ccn12 | 2.3 | 3.4 | 1.7* | 1.6 | / | /
Cc1noc(C)c1COc1ccccc1C(=O)NNC(=O)c1ccc(F)cc1 | 0.1 | 0.8 | -1.5 | -0.1 | -0.2 | 2.1
CCC(=O)N/C(N)=N/c1nc(C)c2cc(C)c(C)cc2n1 | 0.3 | -1.9 | -1.0 | 0.2 | / | 50.4*
CC(=O)Nc1ccc2c(c1)OCCOCCOc1cc(NC(C)=O)ccc1OCCOCCOCCO2 | -2.7 | -2.0 | -0.3 | -0.9 | / | 0.4
COc1ccc(NC(=O)CCCn2c(=O)oc3ccccc32)cc1Cl | 6.4* | 7.1 | 0.8 | 0.7 | 3.0 | 3.7
c1ccc(CSCc2nc3ccccc3[nH]2)cc1 | 6.4* | 6.5 | -0.7 | 1.0 | 2.0 | 8.1
SMILES | hcDAF12 agonist | hgDAF-12 ag | ssDAF-12 act | DAX1 inh-1 | DAX1 inh-2 | AHR activator
Cc1ccc(C)c(Nc2nc(-c3ccncc3)nc3ccccc23)c1 | 0.9 | -2.1 | -1.1 | 0.1 | -1.4 | 67.9*
Cc1ccc(N2CC(=O)N(NC(=O)CN3CCN(c4ccccc4)CC3)CC2=O)cc1 | 0.3 | -0.6 | -1.3 | -0.5 | 2.4 | -1.1
CCCC(C)NC(=O)COC(=O)c1cccc(NS(C)(=O)=O)c1 (centres undefined) | -0.8 | 1.9 | -0.4 | -0.4 | 4.6* | -0.1
Cc1ccc(C)c(S(=O)(=O)N2CCCOC2CNC(=O)C(=O)NCCC2=CCCCC2)c1 (centres undefined) | -1.3 | -1.1 | 0.2 | -0.7 | 0.1 | 0.3
CCOc1ccc2nc3sc(C(=O)N4CCN(C)CC4)c(N)c3cc2c1 | 0.9 | 3.2 | -1.0 | 1.2 | -0.3 | 4.4
CCOC(=O)c1ccc(OC)c(OC)c1Cl | -0.5 | -0.5 | -0.9 | -0.6 | 5.8* | 1.8
COc1ccc(CNc2nc3nc(C)cc(C)n3n2)cc1 | 0.3 | 2.0 | -1.4 | 1.6 | 1.1 | 1.0
COc1ccccc1NC(=O)c1ccc(COc2ccccc2OC)o1 | -2.6 | -3.7 | -1.9 | 0.1 | -1.2 | 27.6
CCOc1cccc(C(=O)NC2=NCCS2)c1 | 3.6 | 8.9 | 0.8 | 2.4 | 8.1* | /
O=C(Oc1ccc(/C=N/NC(=O)c2ccccc2O)cc1)c1ccccc1 | -0.9 | 3.5 | -1.0 | -0.3 | 0.6 | 3.2
Clc1cccc(-c2nc3c4ccccc4ccn3c2Cc2ccsc2)c1 | 6.0* | 10.4 | 3.3* | 2.2 | / | /
Cc1ccc(O)c(NC(=S)NC(=O)c2ccccc2Cl)c1 | 3.0 | 5.6 | -0.2 | 0.0 | 1.1 | 59.6*
CN(Cc1cn[nH]c1-c1cc2ccccc2o1)CC1CCOCC1 | 0.0 | -1.4 | -1.6 | 0.1 | 0.1 | 1.7
CCC(c1nnnn1Cc1ccc(OC)cc1)N(CCCO)Cc1cc2cc3c(cc2[nH]c1=O)OCO3 (centres undefined) | -2.1 | 0.5 | -1.0 | -0.2 | 2.6 | 26.6
Cc1ccc(S(=O)(=O)N2CCCN(c3nccc(C(F)(F)F)n3)CC2)cc1 | -0.2 | -1.8 | -0.8 | 0.1 | / | 1.4
S=C(Nc1ccccc1Oc1ccccc1)Nc1cccc(Cl)c1Cl | 3.7 | -0.1 | 1.0* | -0.3 | -0.4 | 8.4
O=C1NCC(Nc2ccc(Br)cc2)C(=O)N1 (centres undefined) | 0.1 | -2.5 | -1.7 | -0.5 | 1.0 | /
Nc1[nH]c(C(=O)c2ccccc2)c(-c2ccccn2)c1C(=O)c1c[nH]c2ccccc12 | -0.1 | 2.5 | 1.3* | -0.4 | / | /
C[C@@H]1ON(C)[C@H]2C[C@H]3c4[nH]c5cccc(-c6ccccc6F)c5c4CCN3C(=O)[C@@H]12 | -1.9 | -4.5 | -0.4 | -0.9 | / | /
C/C(=N/NC(=O)c1ccc(Br)o1)c1cccc(NC(=O)c2ccc(C)o2)c1 | 1.3 | 9.6 | -0.5 | 1.4 | 3.0 | 51.4*
CCSc1nc(C)nc2sc(C)c(C)c12 | -0.2 | -2.6 | -1.4 | -0.3 | 2.4 | 4.8
O=C(O)c1cn[nH]c1-c1cccc([N+](=O)[O-])c1 | 1.5 | -2.5 | -0.8 | 0.1 | 0.6 | -1.9
CC(Sc1nnc(-c2ccc(OC(F)F)cc2)o1)C(=O)NCC1CCCO1 (centres undefined) | 1.5 | -1.7 | 1.1* | 0.9 | 0.0 | 7.2
